Screening data as filed in PubChem.
An excerpt weighted towards active compounds, which were near 11% of everything screened.
HTT aggregate – qHTS Multiplex Assay to Identify Dual Action Probes in a Cell Model of Huntington: Aggregate Formation (GFP); actives 1.1% (n = 220,000); AID 1688, 2009; PC12 HttQ103-GFP aggregates, Acumen cytometry, 40 h; Potency, µM (titrated, usually from 46.1 µM), for the others: top-dose activity change, negative = inhibition, actives largely listed as inhibitors; also: potency is read from the fitted curve at half-maximal effect; % is scaled to controls: 0 for no effect and ±100 for the full control effect; nearly all actives have a fitted effect of over 60% in size
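PC12 cells stably carrying ecdysone-inducible HTT exon 1 Q103–GFP were induced with tebufenozide (100 nM final) and treated with library compounds in titration. GFP aggregates in lysates were counted by laser scanning cytometry.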
HTT cytoprotect – qHTS Multiplex Assay to Identify Dual Action Probes in a Cell Model of Huntington: Cytoprotection (ATP); Potency, µM (top dose mostly 56.4 µM), without a hit: cytoprotection (ATP increase), most hits filed as activators; PC12 HTT-Q103 induced, cytoprotection, ATP luminescence, 40 h; AID 1471, 2008; actives 0.14% (n = 230,000); also: potency is read from the fitted curve at half-maximal effect; % of control where 0% means no effect; nearly all actives have a fitted effect of over 45% in size
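Cells were plated at 1500 per well in phenol red-free DMEM with 5% equine and 5% calf serum. Tebufenozide (100 nM final) and compounds were added, then ATPlite reagent, and luminescence was read.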
ALDH1A1 block – qHTS Assay for Inhibitors of Aldehyde Dehydrogenase 1 (ALDH1A1); Aldehyde dehydrogenase 1A1 (Homo sapiens), P00352; actives 7.3% (n = 220,000); Potency, µM (top dose mostly 75.3 µM), for the others: at the top dose activity, negative = inhibition, hits mostly inhibitors; AID 1030, 2008; Purified ALDH1A1, NADH fluorescence, propionaldehyde substrate; active = well fitted inhibition curve with a large enough effect, not every such curve was filed as active; inconclusive = small, poorly fitted or top-dose-only effect, or another doubt; inactive = no such curve, though single readings can be large or run the other way;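 also: potency is read from the fitted curve at half-maximal effect; plate controls were no enzyme wells and a reference inhibitor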
CBFb RUNX1 block – qHTS Assay for Compounds Blocking the Interaction Between CBF-beta and RUNX1 for the Treatment of Acute Myeloid Leukemia | AlphaScreen CBFb-His/RUNX1-biotin binding, biochemical | Potency, µM (highest dose often 59.8 µM), without a hit: at the highest dose activity, negative = inhibition, most hits filed as inhibitors | 230,000 tested, under 10 active | AID 1477, 2009; also: % of control where 0% means no effect
Target sequence (Q01196 whole entry, looked up): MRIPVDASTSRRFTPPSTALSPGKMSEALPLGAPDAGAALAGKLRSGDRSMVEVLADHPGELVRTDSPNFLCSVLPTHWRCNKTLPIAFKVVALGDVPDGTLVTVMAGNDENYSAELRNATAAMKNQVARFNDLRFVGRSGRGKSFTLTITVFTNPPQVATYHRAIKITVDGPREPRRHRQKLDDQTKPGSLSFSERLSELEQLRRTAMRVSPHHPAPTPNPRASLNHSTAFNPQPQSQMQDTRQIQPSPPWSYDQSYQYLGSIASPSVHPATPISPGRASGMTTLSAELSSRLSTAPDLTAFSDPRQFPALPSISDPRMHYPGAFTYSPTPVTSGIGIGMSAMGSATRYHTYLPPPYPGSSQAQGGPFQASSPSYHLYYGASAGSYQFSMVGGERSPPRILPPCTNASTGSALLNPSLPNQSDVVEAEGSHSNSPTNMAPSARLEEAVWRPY
Target sequence (Q13951 whole entry, looked up): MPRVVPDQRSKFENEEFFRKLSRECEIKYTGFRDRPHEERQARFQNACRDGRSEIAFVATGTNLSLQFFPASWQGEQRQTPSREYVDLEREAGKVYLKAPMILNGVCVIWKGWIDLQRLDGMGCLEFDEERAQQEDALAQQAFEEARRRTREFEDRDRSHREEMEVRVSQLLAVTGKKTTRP
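Proteins preincubated together for 20 min at RT before compound addition; 15 min later, nickel and streptavidin beads were added and left 90 min prior to AlphaScreen measurement.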
PNC assembly inh – High Content Assay for Compounds that inhibit the Assembly of the Perinucleolar Compartment. PC3M PTB-GFP, PNC prevalence imaging, 16 h; hits give low values. activity change (PNC), negative = inhibition, % at 10 µM. actives 3.1% (n = 140,000);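 active = readout at or below -70, meaning at least 70% loss of cells showing the perinucleolar compartment, a nuclear body marking cancer cells; inconclusive = readout between -30 and a set limit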;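 also: plate controls were DMSO wells for no effect and camptothecin positive control wells for full effect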
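Compounds are pinned in duplicate onto adhered PC3M cells stably expressing GFP-tagged PTB and incubated 16 h at 37 C. Cells are then fixed, nuclei stained with Hoechst, and PNC-positive cells counted.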
HPGD block – qHTS Assay for Inhibitors of HPGD (15-Hydroxyprostaglandin Dehydrogenase) | 15-hydroxyprostaglandin dehydrogenase [NAD(+)] (Homo sapiens), P15428 | purified HPGD, NADH fluorescence kinetic, PGE2 substrate | Potency, µM, for the others: top-dose activity change, negative = inhibition, most hits filed as inhibitors | actives 4.3% (n = 150,000) | AID 894, 2007; active = well fitted inhibition curve with a large enough effect, not every such curve was filed as active; inconclusive = small, poorly fitted or top-dose-only effect, or another doubt; inactive = no such curve, though single readings can be large or run the other way; also: potency is read from the fitted curve at half-maximal effect; % is scaled to controls: 0 for no effect and ±100 for the full control effect
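20 nM HPGD preincubated 15 min at room temperature with compound in 50 mM Tris-HCl pH 8, 0.01% Tween 20. Started with 1 mM NAD+ and 30 uM prostaglandin E2; NADH fluorescence (360/450 nm) read 5 times over 30-s intervals, last minus first.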
* marks the source's active call; other numbers are inactive results; ? = inconclusive; . = no result shown; ! = not confirmed by another sample; [ ] = remark or other dose. Unless noted, calls follow the shape of the dose curve; as a rule, active = well fitted curve in the direction sought with a large enough effect; inconclusive = small, poorly fitted or top-dose-only effect, or another doubt; inactive = no such curve, though single readings can be large; an effect the other way counts as inactive or inconclusive.

SMILES | HTT aggregate | HTT cytoprotect | ALDH1A1 block | CBFb RUNX1 block | PNC assembly inh | HPGD block
CN1CCCC[C@@H]1CCN1c2ccccc2Sc2ccc(S(C)=O)cc21 (some centres undefined) | 3% | 0%[10 µM] | -5%[20.9 µM] | 21%[21.7 µM] | . | 3.2µM*!
Cc1c(C(=O)N2CCCC2)sc(NC(=O)c2cccs2)c1C#N | ? | -14% | 13% | 4% | -22 | -25%
Cc1cc2oc(=O)cc(-c3ccccc3)c2c(C)c1-c1sccc1C=O | . | -92% | ? | 21%[89.1 µM] | . | 40µM*
O=C(COc1ccccc1)N1CCN=C1c1ccccc1 | -24% | -5%[0.074 µM] | 8% | 4% | 13 | -4%
Cc1cc(C(=O)NCc2cccs2)cs1 | ? | 11%[10 µM] | 2% | 6% | -8 | 28µM*
CCOC(=O)c1c(-c2ncc(C(F)(F)F)cc2Cl)noc1C | 14% | -18% | 2% | -7% | . | .
COc1cccc(N=Nc2c(=O)[nH]n3c(=O)c4c([nH]c23)CCC4)c1 | 20% | . | -6% | ? | 31 | 14µM*
CS(=O)(=O)Nc1ccccc1C(=O)Nc1cccc(Cl)c1 | 11µM* | 5%[10 µM] | ? | 11% | 46 | ?
O=C(NCCc1ccccc1)C1CCN(S(=O)(=O)c2cccs2)CC1 | -11% | -7% | 10µM* | 4% | ? | -3%
Cc1ccc(OCCSc2nc3ncnc(N)c3[nH]2)cc1 | -8% | -18%[10 µM] | 7% | -5% | . | .
COc1ccc(S(=O)(=O)Cc2ccc(C(=O)N3CCC(C(N)=O)CC3)o2)cc1 | -21% | -11% | 5% | -3% | -85* | -8%
C/C(=N\NC(=O)c1ccc(N(C)C)cc1)c1ccc(C)c(C)c1 | -9% | -1%[10 µM] | 14µM* | -4% | -11 | .
NC(=O)NCCS[C@H]1CCCC[C@@H]1O | . | -10%[10 µM] | 6%[13.5 µM] | . | . | -1%
CC(C)NC(=O)CC(=O)NN=C1CCCCC1 | 2%[9.22 µM] | -26%[10 µM] | -7% | 0% | . | .
O=C(CSc1nnnn1-c1ccccc1F)NNC(=O)c1ccco1 | -11%[9.22 µM] | -10%[10 µM] | 14µM* | -5% | . | .
Cn1c(=Nc2ccccc2)sc2ccccc21 | -4% | 4% | -4% | 14% | 3 | -29%
O=C1OC2C[C@H]1[C@@H]1C(=O)N(Cc3ccccc3)CCC1C2I (some centres undefined) | . | 13% | -21% | 12% | . | -11%
COc1ccc(Oc2ncc3nc(CCc4ccccc4)c(=O)n(C4CC4)c3n2)cc1 | . | 30% | ? | . | . | -27%
Cc1cc(O)c(C=O)c2c1C(=O)Oc1c(CO)c(O)c3c(c1O2)C(O)OC3=O (centres undefined) | 28%[9.22 µM] | 1%[10 µM] | ? | . | . | .
CCOC(=O)C1=C[C@@]2(CC)CCCN3CCc4c(n1c1ccccc41)C32 (some centres undefined) | . | 0% | 8% | 13% | . | -5%
CC1CCCN(C(=O)c2ccc3c(c2NCCO)C(=O)c2ccccc2C3=O)C1 (centres undefined) | -15% | 3% | ? | ? | -2 | ?
CCOc1cc(C=C(C#N)C#N)ccc1Oc1ccc([N+](=O)[O-])cn1 | . | . | 3.2µM* | 0% | . | .
O=C(Cc1cc(=O)[nH][nH]1)N/N=C/c1c(Cl)cccc1Cl | 7% | -9%[1.9 µM] | 11µM*! | 3% | ? | 14µM*
CC(=O)c1c(C)[nH]c(C(=O)N2CCN(c3ncccn3)CC2)c1C | -15% | -5% | 12% | -2% | -10 | -16%
COc1ccc(-n2c(Cc3cccn3C)nnc2SCC(=O)Nc2cccc(Cl)c2)cc1 | 17% | -8% | ? | -11% | 33 | -7%
COc1ccc(OCCC(=O)OCC(=O)NCc2ccc(F)cc2)cc1 | 4% | -39% | 4% | 1% | . | .
Cc1oc(=O)c(NC(=O)c2cccc(Cl)c2)cc1C(=O)c1ccccc1 | -1% | 9% | 8.9µM* | 1% | 40 | 32µM*
